Assay outcomes (PubChem BioAssay)
BL2 CD40 inh: CD40 pathway inhibition in BL2 cells | BL2 NF-kB luciferase reporter, CD40L-induced, 4 h | inhibition, % at 10 µM | actives 0.94% (n = 83,000) | AID 1053188;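 active = mean inhibition of at least 50% with a set share of replicates also reaching that level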;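 note: 0% = neutral control wells and 100% = IKK inhibitor VII at 50 µM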
The depositor's hits bear a star; + = active, no number; [ ] = dose if it differs, or a comment. The entries come from a sample that favours hits as a whole.

SMILES | BL2 CD40 inh
Cc1ccc(NC(=O)N2CCC(c3nc4c(nnn4Cc4cccc(Cl)c4)c(=O)[nH]3)CC2)cc1 | 42
CO[C@H]1CN(C)C(=O)c2ccc(NC(=O)C3CCC3)cc2OC[C@H](C)N(C)C[C@H]1C | -1
C[C@H]1CN([C@@H](C)CO)C(=O)c2cccc(NC(=O)c3ccc(-c4nccs4)cc3)c2O[C@H]1CN(C)Cc1ccc(Cl)c(Cl)c1 | 21[25 µM]
CC(=O)NCCc1ccc(C(=O)COC(=O)c2cccs2)cc1 | 77*
N#C[C@H]1[C@H](c2ccc(C#Cc3ccccc3F)cc2)[C@@H](CO)N1C(=O)C1CCCCC1 | 62*
COCCn1c(C)cc(C(=O)COC(=O)c2ccc(Br)o2)c1C | 48*
O=C(C[C@@H]1C[C@@H]2c3cc(NS(=O)(=O)c4ccccc4)ccc3O[C@@H]2[C@@H](CO)O1)N1CCOCC1 | -1[25 µM]
Cc1cccc2sc(N(CCN(C)C)C(=O)C3CCN(S(=O)(=O)c4cccs4)CC3)nc12 | 8
C[C@@H]1CN([C@@H](C)CO)C(=O)c2cc(C#Cc3ccccc3)cnc2O[C@H]1CN(C)C(=O)c1ccccc1 | -4[25 µM]
C[C@@H]1CCCCO[C@H](CN(C)C(=O)c2ccncc2)[C@H](C)CN([C@H](C)CO)C(=O)c2cc(NS(=O)(=O)c3cccs3)ccc2O1 | 1[25 µM]
COc1ccc2[nH]c(O)c(NC(C)=O)c2c1 | 7
CC(NCC(O)COCCC12CC3CC(CC(C3)C1)C2)c1ccccc1 (stereo unspecified) | 86*
O=C(Cc1ccncc1)Nc1ccc2c(c1)[C@@H]1C[C@@H](CC(=O)N3CCc4ccccc4C3)O[C@@H](CO)[C@@H]1O2 | 8[25 µM]
C[C@@H]1CN([C@@H](C)CO)C(=O)c2cccc(NS(=O)(=O)c3ccc(Cl)cc3)c2O[C@@H]1CN(C)Cc1ccc(C(=O)Nc2ccccc2N)cc1 | +[25 µM]
O=C(C(=Cc1ccccc1)CN1CCCCC1)c1ccccc1 | 73*
NC(=O)CCN1CCCCC1 | -5
CC1(c2ccc(OC(F)F)cc2)NC(=O)N(CC(=O)Nc2cccnc2Cl)C1=O (stereo unspecified) | -4
O=C(c1cnccn1)N1CCN(C/C=C/c2ccccc2)CC1 | 5
Cc1cc(NCCCN2CCOCC2)n2c(nc3ccccc32)c1C#N | -15
O=C(COC(=O)c1ccccc1[N+](=O)[O-])c1ccc2c(c1)OCO2 | 88*
c1cncc(-c2nc(-c3ccc4c(c3)OCCO4)cs2)c1 | -59
CCCNC(=O)N1[C@@H]2CNC[C@H]1C2c1ccc(-c2cccc(C#N)c2)cc1 (stereo partly specified) | 0[25 µM]
O=S(=O)(Nc1ccc(-c2ccc3nncn3n2)cc1)c1cccs1 | 10
CC(=O)Nc1ccc2c(c1)Cc1cc(N3C(=O)C=CC3=O)ccc1-2 | 97*
O=C(COC(=O)c1ccccc1[N+](=O)[O-])NC(=O)c1ccccc1 | -41
SMILES | BL2 CD40 inh
OC[C@H]1[C@@H](c2ccc(Br)cc2)[C@@H]2CNCCCCN12 | 0[25 µM]
Cc1cc(C(=O)COC(=O)c2cccn2C)c(C)n1Cc1ccco1 | 57*
O=C(Nc1cc(F)ccc1F)N1CC(=O)N2[C@H](CO)[C@H](c3ccc(C#CC4CCCC4)cc3)[C@H]2C1 | 5
CCN(Cc1ccccc1)S(=O)(=O)c1ccc(C(=O)N(CCCN(C)C)c2nc3cc(OC)ccc3s2)cc1 | 52*
Nc1ccc2nc(N3CCOCC3)sc2c1 | -45
CCCNC(=O)NC[C@H]1[C@@H](c2ccc(C3=CCCC3)cc2)[C@@H](CO)N1C(C)=O | 2
C[C@@H]1CN([C@@H](C)CO)C(=O)c2cc(NS(C)(=O)=O)ccc2O[C@H]1CN(C)C | 9[25 µM]
O=S(=O)(c1ccccc1)N1CC2(C1)[C@@H](c1ccccc1)[C@@H](CO)N2CC1CCCC1 | 3
CC(C)=NNc1ncnc2nc[nH]c12 | -17
COc1ccc(NC(=O)CN(C)C(=O)c2ccc(S(=O)(=O)Nc3ccccc3F)cc2)cc1 | 8
COc1cccc(S(=O)(=O)N(C)C[C@@H]2OCc3ccccc3-c3c(n(C)c4ccccc34)C(=O)N([C@H](C)CO)C[C@H]2C)c1 | 64*[25 µM]
C[C@H]1CN([C@@H](C)CO)C(=O)c2c(c3ccccc3n2C)-c2ccccc2CO[C@H]1CN(C)Cc1ccccc1C(F)(F)F | 8[25 µM]
CCc1ccc(C(=O)NNC(=O)CCc2nc3ccccc3c(=O)[nH]2)cc1 | 9
CO[C@H]1CN(C)C(=O)c2ccc(NC(=O)Nc3cc(F)ccc3F)cc2OC[C@@H](C)N(C(=O)c2ccccn2)C[C@@H]1C | -8[25 µM]
COc1ccc2c3c([nH]c2c1)[C@H](CO)N(C(=O)Nc1ccc(F)cc1)CC31CCN(C(=O)c2ccccc2F)CC1 | 60*[25 µM]
CCCN(C(=O)c1cccc(S(=O)(=O)N2CCN(C)CC2)c1)c1c(N)n(Cc2ccccc2)c(=O)[nH]c1=O | 5
N#C[C@@H]1[C@H](c2ccccc2C2=CCCCC2)[C@@H](CO)N1C(=O)C1CCOCC1 | -7[25 µM]
Cc1ccc(-c2nnc(NC(=O)c3ccc([N+](=O)[O-])o3)o2)c(C)c1 | -4
C[C@H](CO)N1C[C@H](C)[C@@H](CN(C)C(=O)N[C@H](C)c2ccccc2)OCc2ccccc2-c2ccccc2C1=O | -10[25 µM]
N#C[C@H]1[C@@H](c2ccccc2)[C@H](CO)N1C(=O)c1cccnc1 | 2
CC(C)(O)C#Cc1ccc([C@@H]2[C@H](CO)N3CCCCN(S(C)(=O)=O)C[C@@H]23)cc1 | -4[25 µM]
COc1ccc(OCCOC(=O)c2cc(S(=O)(=O)N3CCOCC3)c(Cl)cc2Cl)cc1 | 0
CCN1CCN(C(=O)CN(C)S(=O)(=O)c2ccc(Cl)cc2)CC1 | 1
COc1cccc(NC(=O)N2CC(=O)N3[C@H](CO)[C@@H](c4ccc(C#CCC5CCCC5)cc4)[C@@H]3C2)c1 | 23[25 µM]
Cc1cc(Nc2nc3c(c(=O)n(C)c(=O)n3C)n2C)n(-c2ccc(Cl)cc2)n1 | -5
SMILES | BL2 CD40 inh
CN1c2ccc(Br)cc2[C@H]2[C@H](CCN2C(=O)C2CC2)[C@@H]1CO | -81
CN(CC(=O)Nc1ccccc1Br)C(=O)CNC(=O)c1ccc2c(c1)OCO2 | -4
CC1Cc2ccccc2N1C(=O)c1cnc2n(c1=O)CCS2 (stereo unspecified) | 1
O=C(C[C@@H]1C[C@@H]2c3cc(NC(=O)C4CCC4)ccc3O[C@@H]2[C@@H](CO)O1)NC1CCCC1 | -3[25 µM]
Nc1nc(=O)c2ccccc2s1 | 51*
N#C[C@@H]1[C@H](c2ccc(C#Cc3ccccc3F)cc2)[C@H](CO)N1C(=O)C1CCCC1 | 1
CC(C)NC(=O)N(C)C[C@H]1Oc2ccccc2C(=O)N(C)C[C@H]1C | 2
O=C(c1cccnc1)N1C[C@@H]2[C@H](c3ccccc31)[C@H](CO)N2C(=O)Nc1ccccc1Cl | 1
COc1ccccc1-c1ccc([C@@H]2[C@H](C#N)N[C@H]2CO)cc1 | -29[25 µM]
Cc1nc2sccn2c(=O)c1CCN1CCC(=C(c2ccc(F)cc2)c2ccc(F)cc2)CC1 | 27*
Cc1cc(C(=O)COc2ncnc3sccc23)c(C)n1C | -76
Cc1ccc(C(=O)NCCN(C)C)c(C)c1 | 5
CN1c2ccc(-c3cccc(F)c3)cc2[C@H]2[C@H](CCN2C(=O)Cc2ccccc2)[C@@H]1CO | -19[25 µM]
